Compound activity from PubChem BioAssay.
Shown are actives, neighbours in structure and some others; about 7.9% of the full set was active somewhere.
KB-3-1 tox: qHTS assay for MDR1-selective chemotherapeutics: Primary screen using the parental adenocarcinoma cell KB-3-1; KB-3-1 viability, CellTiter-Glo ATP luminescence, 72 h; AID 1347075, 2019; 400,000 tested, 1.4% active; Potency, µM (doses to about 46.1 µM), most hits filed as cytotoxic; note: % is set by controls: 0 for no effect and ±100 for the full control effect; nearly all actives have a fitted effect of over 60% in size
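Screening of KB-3-1 cells (DMEM, 10% FBS, phenol-red free) ran from lowest to highest compound concentration; after 72 h at 37 °C viability was read luminescently and curves fitted.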
KB-V1 cytotox: qHTS assay for MDR1-selective chemotherapeutics: Primary screen using the drug-selected MDR subline cells KB-V1; KB-V1 MDR cells viability, CellTiter-Glo, 72 h; Potency, µM (titrated, usually from 46.1 µM), usual class: cytotoxic; 400,000 tested, 3.4% active; AID 1347076, 2019; note: % is set by controls: 0 for no effect and ±100 for the full control effect; nearly all actives have a fitted effect of over 60% in size
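Following 72 h at 37 degrees C with compound, KB-V1 cell viability was read by CellTiter-Glo luminescence, medium being phenol-red-free DMEM plus 10% FBS; concentration-response parameters came from normalized, curve-fitted qHTS data.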
HT1080 IDH1KD tx: qHTS for induction of synthetic lethality in tumor cells producing 2HG: qHTS for the HT-1080-IDH1KD cell line. HT-1080 IDH1 knockdown viability, ATP luminescence, 48 h. Potency, µM (doses to about 46.1 µM), for inactives: at the highest dose activity, negative = toxicity, usual class: cytotoxic. 360,000 tested, 2% active;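 note: 0% = DMSO wells and -100% = cell-free medium wells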
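Luminescent ATP read-out (CellTiter-Glo, 10 min at room temperature) after 48 h compound exposure at 37 °C gave viability of IDH1-knockdown HT-1080 cells. Activity was normalised to DMSO and cell-free wells, then fitted as concentration-response curves.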
SW480 rerep: A quantitative high throughput screen for small molecules that induce DNA re-replication in SW480 colon adenocarcinoma cells; SW480 DNA re-replication, Hoechst DNA content imaging, 48 h; Potency, µM (titrated, usually from 46.1 µM), inactives show at the top dose re-replication activation, hits mostly activators; 340,000 tested, 1.8% active; AID 624297, 2012; note: % of control where 0% means no effect; nearly all actives have a fitted effect of over 55% in size
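Image-based DNA-content assay: after two days of treatment, nuclei were labelled with the DNA dye Hoechst and imaged, and hits were compounds raising the count of nuclei showing high fluorescence intensity.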
MCF10A rereplic: A quantitative high throughput screen for small molecules that induce DNA re-replication in MCF 10a normal breast cells | MCF 10A DNA re-replication, Hoechst nuclear intensity, 48 h | Potency, µM (titrated, usually from 46.1 µM), inactives show top-dose activity, positive = re-replication, most hits filed as activators | 350,000 tested, 2.9% active | AID 624296, 2012; note: % of control where 0% means no effect; nearly all actives have a fitted effect of over 50% in size
HT1080-NT tox: qHTS for induction of synthetic lethality in tumor cells producing 2HG: qHTS for the HT-1080-NT fibrosarcoma cell line; AID 686970, 2013; Potency, µM (top dose mostly 46.1 µM), for inactives: at the highest dose activity, negative = less viability, hits mostly cytotoxic; HT-1080-NT fibrosarcoma viability, CellTiter-Glo ATP luminescence, 48 h; 360,000 tested, 1.6% active;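 note: NT is the 2HG producing partner of a matched IDH1 knockdown line; 0% = DMSO-treated cells and -100% = media-only wells without cells; nearly all actives have a fitted effect of over 55% in size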
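Read-out is CellTiter-Glo luminescence after 10 minutes at room temperature, following 48 hours' compound treatment of HT-1080-NT cells (750 cells/well, RPMI, 5% FBS, 37 degrees C).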
* marks the source's active call; other numbers are inactive results; i = inactive; u = inconclusive; x = not tested or not shown; ! = not active in a repeat. Calls come from the whole dose curve; as a rule, active = well fitted curve in the direction sought with a large enough effect; inconclusive = small, poorly fitted or top-dose-only effect, or another doubt; inactive = no such curve, though single readings can be large; an effect the other way counts as inactive or inconclusive. Potency is the fitted concentration of half-maximal effect.

SMILES	KB-3-1 tox	KB-V1 cytotox	HT1080 IDH1KD tx	SW480 rerep	MCF10A rereplic	HT1080-NT tox
N=c1sccn1CC(=O)Nc1cc(Cl)ccc1Oc1ccccc1	i	u	u	14.9%	u	16.4µM*
CNC[C@H]1Oc2cc(Br)ccc2S(=O)(=O)N([C@H](C)CO)C[C@H]1C	i	i	-3.1%	x	x	-3.0%
CCc1ccc(S(=O)(=O)c2nnn3c2nc(N(CC)Cc2ccccc2)c2cc(Cl)ccc23)cc1	i	i	x	x	x	x
CCOC(=O)c1[nH]c(C)c(C(=O)Nc2cc(OC)ccc2OC)c1C	1.26µM*	0.501µM*	0.562µM*	1.26µM*	0.631µM*	0.631µM*
CSc1ccccc1NC(=S)Nc1ccc(S(N)(=O)=O)cc1	i	i	5.1%	-6.3%	2.8%	-0.7%
O=C(CCc1nnc(Cc2ccc3c(c2)OCO3)o1)N(CC1CCC1)CC1CCCO1 (centres undefined)	i	i	7.4%	-3.1%	1.6%	4.3%
CN1C(=O)/C(=C/c2cccc([N+](=O)[O-])c2)C(=O)N1c1ccccc1	u	i	-8.2%	u	u	0.9%
COc1ccc(/C=C2\SC(=S)N(CCCC(=O)N3CCN(C)CC3)C2=O)cc1	i	i	16.4µM*	-0.9%	u	25.9µM*
COc1ccccc1Oc1c(NS(=O)(=O)c2ccc(C(C)(C)C)cc2)nc(-c2ncccn2)nc1OCCO	x	x	x	-1.7%	14.8%	x
Cc1ccc(CCNC(=O)c2ccc3nc4ccc(Cl)cc4c(=O)n3c2)cc1	i	i	7.3%	0.8%	14.7%	0.9%
CCc1ccc(C(=O)Nn2cnc3ccccc3c2=O)cc1	i	i	21.2%	3.7%	-1.4%	18.3%
CC1Cc2nc(SCC(=O)N3CCOCC3)n(C)c(=O)c2S1 (centres undefined)	i	i	6.0%	-20.5%	-1.9%	2.1%
COCC(=O)Nc1nnc(SCC(=O)N2C(C)CCCC2C)s1 (centres undefined)	i	i	9.5%	-2.7%	-3.9%	15.3%
O=C(CSc1nnc2c3ccccc3c3ccccc3c2n1)Nc1ccccc1F	i	3.66µM*	5.4%	-4.2%	-1.4%	7.2%
COCCCn1c(=N)c(C(=O)NC2CCCC2)cc2c(=O)n3cccc(C)c3nc21	i	i	x	x	x	x
Nc1ccc(Oc2ccc([N+](=O)[O-])cc2[N+](=O)[O-])cc1	i	i	u	9.2%	2.7%	-14.8%
Cc1cccc(-c2nc(=S)c3c(n2Cc2ccco2)CCCC3)c1	i	i	-8.4%	u	16.4%	-3.4%
O=C(CSc1nnc2c(n1)[nH]c1ccc(F)cc12)Nc1ccccc1F	i	i	1.9%	-7.8%	-1.0%	14.8%
CCOC(=O)c1c(C)[nH]c(C(=O)COC(=O)c2cccnc2Cl)c1C	i	i	-0.1%	-5.6%	-2.3%	13.1%
COc1ccc(S(=O)(=O)N2CCCOC2CNC(=O)C(=O)NCCc2ccco2)cc1C (centres undefined)	6.51µM*	i	18.4µM*	18.4µM*	u	16.4µM*
O=S(=O)(c1ccc2c(c1)nc(COc1ccc(Cl)cc1)n2CC1CCCO1)N1CCOCC1 (centres undefined)	i	23.1µM*	-1.0%	8.4%	10.1%	3.4%
Cc1ccc(-c2nnc(Nc3ccc(C(=O)N(C)C)cc3)c3ccccc23)cc1S(=O)(=O)NC(C)(C)CO	i	i	-5.1%	u	7.0%	-20.1%
CSc1nc(C(=O)N2CCCC(C(=O)c3ccc(Cl)cc3)C2)cs1 (centres undefined)	i	u	2.4%	-4.9%	u	3.9%
CCC12CCC3c4ccc(O)cc4CCC3C1CC(O)C2O (centres undefined)	i	i	u	u	18.4µM*	u
N#Cc1c(NC(=O)C2CC(c3ccccc3Cl)=NO2)sc2c1CCC2 (centres undefined)	i	25.9µM*	-0.4%	-1.9%	20.6µM*	-2.3%
SMILES	KB-3-1 tox	KB-V1 cytotox	HT1080 IDH1KD tx	SW480 rerep	MCF10A rereplic	HT1080-NT tox
CCN1C(=O)N[C@@H](c2ccccc2)[C@H](C(=O)OC)[C@H]1C	i	i	2.4%	-6.5%	1.2%	19.3%
c1ccc(-c2onc(-c3ccco3)c2-c2ccc3[nH]ccc3c2)cc1	u	23.1µM*!	-14.5%	-2.0%	u	-17.1%
Oc1ccc(Cl)cc1C1C=C(c2ccc3c(c2)OCO3)NC(c2ccc(C(F)(F)F)cc2)N1 (centres undefined)	u	i	x	x	x	x
Cc1cccc(NC(=O)c2ccc(N(C)C3CCCCC3)c([N+](=O)[O-])c2)n1	u	2.59µM*	u	1.2%	17.7%	-23.3%
COc1cc(NC(=O)c2c(F)cccc2F)nc(OC)n1	i	i	-7.1%	u	u	-4.0%
Cc1ccc(C)c(S(=O)(=O)Nc2ccc3[nH]c(=O)[nH]c3c2)c1	i	i	-16.8%	-9.7%	-4.9%	1.5%
CCc1ccc2c(c1)C(=O)c1ccccc1C2=O	i	i	3.2%	-0.4%	14.6%	-0.8%
CCOC(=O)C1=C(CN2CC(C)CC(C)C2)NC(=O)NC1c1ccc2c(c1)OCO2 (centres undefined)	i	18.4µM*	-3.9%	u	-14.2%	-27.3%
Cc1cc(C)nc(SCCCn2c(=O)[nH]c3ccccc32)n1	i	9.2µM*	2.4%	-4.1%	0.8%	-1.6%
CC(NC(=O)CCCN1C(=O)CCn2nc(-c3cn(C)c4ccccc34)cc21)c1ccccc1 (centres undefined)	i	i	x	x	x	x
CCN(CC)c1ccc2c(c1)oc(=O)c1c(Cl)cc(=O)oc12	u	u	2.59µM*	9.2µM*	u	u
CCSc1nnc(NC(=O)CSc2nc3c(c(=O)n2CC)SC(C)C3)s1 (centres undefined)	6.51µM*	2.59µM*	3.1%	-2.4%	9.5%	2.3%
CCOc1ccc(CCNC(=O)CN(C)S(=O)(=O)c2cccs2)cc1OCC	i	4.61µM*	1.4%	1.0%	6.3%	-2.9%
COC(=O)c1c(C#N)c(N)nc2c1CCCC2	i	i	4.6%	1.5%	1.2%	7.5%
CCC(CO)[n+]1c(C)cc(/C=C2\Sc3ccccc3N2Cc2ccccc2)cc1C (centres undefined)	1.64µM*	i	3.26µM*	u	u	3.26µM*
CN(C)CCCN(C(=O)/C=C/c1cccs1)c1nc2c(F)cccc2s1	u	u	u	u	25.9µM*	u
O=C(c1ccc(N2CCCC2)c([N+](=O)[O-])c1)N1CCc2ccccc2C1	u	2.59µM*	-11.3%	93.0%	u	-7.0%
CCOC(=O)c1cc2ccc3ccccc3c2oc1=O	i	u	4.3%	u	6.8%	9.8%
O=C(CSc1nnc2scc(-c3ccccc3)n12)N1CCN(Cc2ccccc2)CC1	i	5.8µM*	-6.7%	-1.8%	3.1%	-0.9%
CC[N+]1(C)CCC(O)(/C=C/c2ccccc2)C(C(=O)/C=C/c2ccccc2)C1 (centres undefined)	u	u	7.31µM*	20.6µM*	u	-16.6%
